Bioassay records as filed in PubChem BioAssay.
Most compounds without a hit are left out; they make up all but 1.3% or so of the library.
MCL1 BIM primary: MCL1-BIM-BH3 interaction inhibition (human) | hit rate 0.68% among 320,000 | GST-MCL1 / FITC-Bim-BH3 fluorescence polarization | Q07820 | AID 2057 | inhibition, % at 10.9 µM;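 active = inhibition above the mean inhibition of all tested compounds plus 3 SD, set per campaign, cut at about 40% in these data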;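 note: 0% = DMSO wells and 100% = unlabeled Bim-BH3 peptide control; higher means more loss of mP so more displacement of Bim peptide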
Target sequence (Q07820 whole entry, looked up): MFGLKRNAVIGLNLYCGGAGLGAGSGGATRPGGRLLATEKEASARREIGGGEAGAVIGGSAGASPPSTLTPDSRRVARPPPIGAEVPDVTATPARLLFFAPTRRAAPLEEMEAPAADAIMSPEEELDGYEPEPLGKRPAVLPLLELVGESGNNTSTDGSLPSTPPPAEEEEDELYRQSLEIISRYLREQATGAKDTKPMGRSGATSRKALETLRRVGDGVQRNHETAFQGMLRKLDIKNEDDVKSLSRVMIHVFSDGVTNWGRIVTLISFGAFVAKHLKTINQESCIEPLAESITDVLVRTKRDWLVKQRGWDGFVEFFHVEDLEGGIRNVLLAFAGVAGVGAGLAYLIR
BCLXL inh: Bcl-xL (human) inhibition. GST-Bcl-xL / FITC-Bim BH3 peptide fluorescence polarization. inhibition, % at 10.9 µM. hit rate 0.7% among 320,000. AID 2129;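 active = inhibition above the mean of all tested compounds plus 3 SD, cutoff set per campaign, cut at about 30% in these data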;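 note: 0% = DMSO wells and 100% = unlabeled Bim-BH3 peptide competitor; inhibitors lower millipolarization by displacing the labeled peptide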
Target sequence (Q07817 whole entry, looked up): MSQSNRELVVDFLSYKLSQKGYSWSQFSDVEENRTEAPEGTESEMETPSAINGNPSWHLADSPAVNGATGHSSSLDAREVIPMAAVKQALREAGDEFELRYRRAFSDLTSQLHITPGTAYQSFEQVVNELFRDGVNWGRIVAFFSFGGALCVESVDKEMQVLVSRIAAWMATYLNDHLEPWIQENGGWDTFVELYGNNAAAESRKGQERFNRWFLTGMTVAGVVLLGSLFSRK
GLD-1 TGE inh: GLD-1-TGE RNA interaction inhibition (C. elegans). inhibition, % at 5.96 µM. hit rate 0.44% among 320,000. AID 2280. Q17339. purified GLD-1 + fluorescein TGE RNA, fluorescence polarization;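 active = percent inhibition above a per-plate cutoff, the plate mean of test compounds plus 3 SD, cut at about 30% in these data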;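 note: 0% = DMSO wells with GLD-1 and probe and 100% = wells lacking GLD-1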
Keap1 Nrf2 FP: Keap1-Nrf2 (human) interaction inhibition; Q14145; Keap1 Kelch-Nrf2 peptide fluorescence polarization, 1536-well; inhibition, % at 9.4 µM; hit rate 0.15% among 340,000; AID 504523; in the data active = inhibition above about 12%;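 note: human Keap1 Kelch domain with fluorescein labeled Nrf2 9mer peptide probe; 0% = neutral control wells and 100% = peptide positive control; higher means more block of Keap1 binding to Nrf2 peptide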
C-LANA FP: KSHV C-LANA DNA binding inhibition | MBP-C-LANA/FAM-LBS DNA binding, fluorescence polarization | inhibition, % at 9 µM | hit rate 0.078% among 340,000 | AID 504423;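 active = highest replicate inhibition at or above 60% at 9 µM, even if other replicates fall short; inactive = all replicates below 60% inhibition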;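 note: 0% = neutral control wells and 100% = 4 µM acridine orange control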
E coli Lon inh: inhibitors of E. coli Lon protease | hit rate 0.42% among 360,000 | AID 602123 | inhibition, % at 7.94 µM | P0A9M0 | purified E. coli Lon protease, fluorescence polarization; in the data active = inhibition above about 13%, passing the limit was not always enough;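 note: 0% = enzyme with probe and DMSO and 100% = no enzyme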
Keap1 Kelch bind: binds and thermally shifts human Keap1 Kelch domain; shares compounds with Keap1 Nrf2 FP; Keap1 Kelch thermal shift, delta Tm; active compounds read high; max delta Tm, degrees C; hit rate 8% among 400; AID 651823; in the data active = max delta Tm above about 0.48 degrees C
Sypro dye melt: counter-screen for Keap1 thermal shift hits: dye-only artifacts. shares compounds with Keap1 Nrf2 FP. Sypro Orange dye-only thermal melt, no protein, delta Tm; top dose 26 µM. delta Tm, degrees C (test concentration not listed). 140 tested, under 10 active. AID 651858;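 active = at highest dose tested, delta Tm positive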
* hit, by the source's call; / = not tested or not shown.

SMILES | MCL1 BIM primary | BCLXL inh | GLD-1 TGE inh | Keap1 Nrf2 FP | C-LANA FP | E coli Lon inh | Keap1 Kelch bind | others
COc1ccc(S(=O)(=O)NNC(=O)C2COc3ccccc3O2)cc1[N+](=O)[O-] (stereo unspecified) | 5 | 4 | 9 | 1 | 0 | -2 | /
CCOC(=O)c1c(C)[nH]c(C(=O)COC(=O)c2cccnc2Cl)c1C | / | / | 1 | 25* | 11 | -3 | -0.07 | Sypro dye melt=-27
CCc1nc2c(OCCOc3ccc(F)cc3)cccn2c1N(C)C(=O)c1ccc(C)cc1 | / | / | / | / | / | -1 | /
O=C(NNc1ncnc2sccc12)c1ccc(Cl)cc1 | -3 | -8 | 0 | 27* | 16 | 8 | -0.05
Cc1cc(C)cc(C(=O)Nc2cccnc2)c1 | -2 | 5 | -4 | -4 | -1 | 4 | /
Cc1ccc(O)c(C(=O)c2cnc3c(c2)c(C)nn3-c2ccccc2)c1 | 9 | 3 | 0 | 23* | 1 | -4 | -0.1 | Sypro dye melt=-28
C[n+]1cccc2ccc3c(c21)OC(N)=C(C#N)C3c1ccccc1 (stereo unspecified) | -15 | -10 | 6 | -1 | 0 | 10 | /
CCCc1nc2oc3cc(OC)ccc3c(=O)c2c(=O)n1Cc1ccco1 | 20 | 14 | 9 | 14* | 0 | -8 | -0.19
CCC(C(=O)NC1C(=O)N2C(C(=O)O)=C(CSc3nnc(C)s3)CSC12)c1ccccc1 (stereo unspecified) | 20 | 15 | 3 | 30* | 17 | -1 | -0.12 | Sypro dye melt=-26
Cc1nc(NS(=O)(=O)c2ccccc2)sc1NC(=O)OCCN(C)C | 7 | 3 | 0 | 27* | 33 | -5 | -0.05
COc1cccc(/C=C/C(=O)OCC(=O)NC(=O)NC2CCCC2)c1 | 1 | 9 | 2 | 36* | 16 | 4 | -0.15 | Sypro dye melt=-28
CC(=O)c1cccc(NC(=O)c2cc(-c3ccco3)nc3ccccc23)c1 | -8 | -6 | 8 | 2 | -2 | -18 | /
NC(=O)COc1ccc(NC(=O)CC23CC4CC(CC(C4)C2)C3)cc1 | -4 | 10 | 3 | 22* | 1 | -4 | -0.09
COc1cc(NC(=O)C2(C)CCN2C(C)C)cc(OC)c1OC (stereo unspecified) | / | / | / | / | / | -8 | /
COc1ccc(Cl)cc1N(CC(=O)NCCSc1ccccn1)S(=O)(=O)c1ccccc1 | 5 | 5 | -4 | 1 | 0 | 6 | /
O=C(COC(=O)c1ccncc1)Nc1cccc2ccccc12 | / | / | -5 | 14* | 10 | 9 | -0.09
O=C(Nn1cnnc1)c1ccc(Cl)c(Cl)c1 | -1 | -2 | -3 | 22* | 12 | -6 | -0.05
CCCCn1nnnc1C1(C)CCC(=O)N1CCc1ccc(OC)c(OC)c1 (stereo unspecified) | / | / | / | / | / | -1 | /
COC(=O)c1ccccc1NC1=C/C(=N\S(=O)(=O)c2ccc(C(=O)O)cc2)c2ccccc2C1=O | 45* | 40* | 15 | 14* | 10 | -7 | 1.4* | Sypro dye melt=8.1*
O=c1ccn([C@@H]2O[C@H](CNS(=O)(=O)c3csc(-c4ccno4)c3)[C@@H](O)[C@H]2O)c(=O)[nH]1 | / | / | / | -2 | -2 | -9 | /
CN1C(=O)c2cccc3c(S(N)(=O)=O)ccc1c23 | 10 | 8 | 5 | 29* | 19 | -7 | -0.09
CC(Sc1nc2ccccc2s1)C(=O)Nc1nnc(C(C)C)s1 (stereo unspecified) | 10 | 3 | 10 | 71* | 81* | -1 | -0.04
C/C(=N\N=C(/C)c1cccc(N)c1)c1cccc(N)c1 | 0 | 6 | 2 | / | / | 5 | /
C/C(C/C(C)=C1/SC(=S)NC1=O)=C1\SC(=S)NC1=O | / | / | / | 49* | 32 | -62 | 2*
N#Cc1ccccc1 | 7 | 5 | 1 | 1 | 1 | 0 | /
SMILES | MCL1 BIM primary | BCLXL inh | GLD-1 TGE inh | Keap1 Nrf2 FP | C-LANA FP | E coli Lon inh | Keap1 Kelch bind | others
C=CCOC(=O)C1=C[C@H](c2csc3ccccc23)C[C@H](OCc2ccc(CO)cc2)O1 | -5 | 1 | -7 | 17* | 44 | -6 | -0.19 | Sypro dye melt=-27
Cc1nc(-c2ccc(S(=O)(=O)N3CCCN(CCc4ccccc4)CC3)s2)cs1 | 7 | 6 | 2 | 63* | 30 | 5 | -0.22
O=C(N/N=C/c1ccc(O)cc1O)c1ccncc1 | 13 | 10 | 6 | -2 | 2 | -5 | /
Fc1ccc(C2=Nc3cccc4cccc(c34)N2)cc1 | 10 | -1 | -1 | -7 | 1 | 2 | /
CC(=O)Oc1ccc(C(=O)Nc2cccc3c2CCCC3)cc1 | -6 | 2 | 6 | 6 | 2 | -5 | /
CCCN1CCc2c(sc(NC(=S)NC(=O)c3ccccc3)c2C#N)C1 | -87 | -51 | -102 | -43 | -3 | -339 | /
CCCc1cc(NC(=O)COC(=O)c2nccnc2N)n(-c2ccccc2)n1 | -5 | 0 | -2 | 57* | 26 | -14 | -0.08
Cc1ccc(Cn2c(=N)c(C(=O)NC3CCCC3)cc3c(=O)n4ccccc4nc32)cc1 | 0 | 1 | -6 | 16* | -1 | -4 | -0.15 | Sypro dye melt=-27
CCOC(=O)c1cc2c(c(-c3cccc(-c4cc5ccccc5o4)c3)n1)[C@@H](CCO)N(S(=O)C(C)(C)C)C2 (stereo partly specified) | / | / | / | / | / | -18 | /
C[C@H]1C=C(C(=O)NCc2nc3ccccc3[nH]2)O[C@@H](OCCCCO)C1 | 8 | 5 | 1 | -1 | 2 | -10 | /
O=C(CCN1C(=O)/C(=C/c2ccco2)SC1=S)Nc1ccc(O)cc1C(=O)O | / | / | / | 13* | 63* | -13 | 0.29
O=c1[nH]nc(CNc2ccc(C(F)(F)F)cc2)c2ccccc12 | 9 | 5 | 2 | 4 | 1 | 1 | /
O=[N+]([O-])c1ccc2nc(NN=Cc3ccc(O)cc3)sc2c1 | / | / | / | 5 | 1 | -15 | /
CN(C)/C=C1\SC(=S)N(N2C(=O)C3C4C=CC(C4)C3C2=O)C1=O (stereo unspecified) | 5 | -4 | 3 | 0 | 0 | -3 | /
O=C(O)c1cc(O)ccc1O | / | / | / | 1 | 0 | -14 | /
C=CCn1c(O)c(CN2CCOCC2)c(C)c(C#N)c1=O | 35 | 39* | 28 | 14* | 16 | -3 | 0.09
CCOC(=O)N1CCN(Cc2ccccc2Cl)CC1 | -5 | -2 | 87* | 15* | -2 | -5 | -0.17
CN1C(=O)N(CC(=O)c2ccc3c(c2)OCO3)C(=O)C12CCCCC2 | / | / | / | / | / | 3 | /
COc1ccccc1CNC(=O)c1ccccc1NS(C)(=O)=O | 11 | 4 | 7 | 21* | -1 | -14 | -0.13
